# Source: the supplement of paper PMC8728848
# About 410 targets per protein were measured; listed, in parts, are those with the strongest signals and a random draw of the rest.
# B1: DC-ASGPR L+GEE (Homo sapiens) (protein)
# chain: MTRTYENFQYLENKVKVQGFKNGPLPLQSLLQRLRSGPCHLLLSLGLGLLLLVIICVVGFQNSKFQRDLVTLRTDFSNFTSNTVAEIQALTSQGSSLEETIASLKAEVEGFKQERQAGVSELQEHTTQKAHLGHCPHCPSVCVPVHSEMLLRVQQLVQDLKKLTCQVATLNNNGEEASTEGTCCPVNWVEHQDSCYWFSHSGMSWAEAEKYCQLKNAHLVVINSREEQNFVQKYLGSAYTWMGLSDPEGAWKWVDGTDYATGFQNWKPGQPDDWQGHGLGGGEDCAHFHPDGRWNDDVCQRPYHWVCEAGLGQTSQESH
# Legend:
# Assay in all cases: glycan array binding signal (z-score within array); higher = stronger binding
# Settings in all cases: glycan notation: IUPAC condensed, linker removed
# [1] = molecular target: Fuc(a1-2)Gal(b1-3)GlcNAc(b1-2)Man(a1-3)[Fuc(a1-2)Gal(b1-3)GlcNAc(b1-2)Man(a1-6)]Man(b1-4)GlcNAc(b1-4)[Fuc(a1-6)]GlcNAc
# Outline: (§1)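 Columns mapping to the same glycan were averaged after glycan names were converted to IUPAC-condensed notation. The data come from 3228 arrays in the Consortium for Functional Glycomics database, limited to those with an available protein sequence. Binding is reported as a within-array Z-score averaged across arrays of one protein sequence and across linkers.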
# [2] = molecular target: Fuc(a1-2)Gal(b1-4)GlcNAc(b1-3)Gal(b1-4)GlcNAc(b1-2)Man(a1-3)[Fuc(a1-2)Gal(b1-4)GlcNAc(b1-3)Gal(b1-4)GlcNAc(b1-2)Man(a1-6)]Man(b1-4)GlcNAc(b1-4)GlcNAc
# Outline: as §1
# [3] = molecular target: Fuc(a1-2)[Gal(a1-3)]Gal(b1-3)GlcNAc(b1-6)GalNAc
# Outline: as §1
# [4] = molecular target: Fuc(a1-2)[Gal(a1-3)]Gal(b1-4)GlcNAc(b1-6)GalNAc
# Outline: as §1
# [5] = molecular target: Fuc(a1-2)[GalNAc(a1-3)]Gal(b1-4)GlcNAc(b1-2)Man
# Outline: as §1
# [6] = molecular target: Fuc(a1-2)[GalNAc(a1-3)]Gal(b1-4)GlcNAc(b1-6)GalNAc
# Outline: as §1
# [7] = molecular target: Fuc(a1-2)[GalNAc(b1-3)]Gal
# Outline: as §1
# Gal(a1-3)Gal = molecular target: Gal(a1-3)Gal
# Outline: as §1
# [8] = molecular target: Gal(a1-3)Gal(b1-4)GlcNAc(b1-6)GalNAc
# Outline: as §1
# [9] = molecular target: Gal(a1-3)Gal(b1-4)[Fuc(a1-3)]GlcNAc(b1-2)Man(a1-3)[Gal(a1-3)Gal(b1-4)[Fuc(a1-3)]GlcNAc(b1-2)Man(a1-6)]Man(b1-4)GlcNAc(b1-4)GlcNAc
# Outline: as §1
# Gal(a1-3)GalNAc = molecular target: Gal(a1-3)GalNAc
# Outline: as §1
# [10] = molecular target: Gal(a1-3)[Gal(a1-4)]Gal(b1-4)GlcNAc
# Outline: as §1
# Gal(a1-4)Gal(b1-4)Glc = molecular target: Gal(a1-4)Gal(b1-4)Glc
# Outline: as §1
# [11] = molecular target: Gal(b1-3)GlcNAc(b1-2)Man(a1-3)[Gal(b1-3)GlcNAc(b1-2)Man(a1-6)]Man(b1-4)GlcNAc(b1-4)[Fuc(a1-6)]GlcNAc
# Outline: as §1
# [12] = molecular target: Gal(b1-3)GlcNAc(b1-6)Gal(b1-4)GlcNAc
# Outline: as §1
# [13] = molecular target: Gal(b1-3)GlcNAc(b1-6)GalNAc
# Outline: as §1
# [14] = molecular target: Gal(b1-3)[Fuc(a1-4)]GlcNAc(b1-3)Gal(b1-3)[Fuc(a1-4)]GlcNAc
# Outline: as §1
# [15] = molecular target: Gal(b1-3)[Neu5Ac(a2-6)]GlcNAc(b1-4)Gal(b1-4)Glc
# Outline: as §1
# [16] = molecular target: Gal(b1-4)GlcNAc(b1-2)Man(a1-3)[Gal(b1-4)GlcNAc(b1-2)Man(a1-6)][Gal(b1-4)GlcNAc(b1-4)]Man(b1-4)GlcNAc(b1-4)[Fuc(a1-6)]GlcNAc
# Outline: as §1
# [17] = molecular target: Gal(b1-4)GlcNAc(b1-3)Gal(b1-4)GlcNAc(b1-2)[Gal(b1-4)GlcNAc(b1-3)Gal(b1-4)GlcNAc(b1-6)]Man(a1-6)[Gal(b1-4)GlcNAc(b1-3)Gal(b1-4)GlcNAc(b1-2)Man(a1-3)]Man(b1-4)GlcNAc(b1-4)[Fuc(a1-6)]GlcNAc
# Outline: as §1
# [18] = molecular target: Gal(b1-4)GlcNAc(b1-3)Gal(b1-4)GlcNAc(b1-3)Gal(b1-4)GlcNAc(b1-2)[Gal(b1-4)GlcNAc(b1-3)Gal(b1-4)GlcNAc(b1-3)Gal(b1-4)GlcNAc(b1-6)]Man(a1-6)[Gal(b1-4)GlcNAc(b1-3)Gal(b1-4)GlcNAc(b1-3)Gal(b1-4)GlcNAc(b1-2)Man(a1-3)]Man(b1-4)GlcNAc(b1-4)[Fuc(a1-6)]GlcNAc
# Outline: as §1
# [19] = molecular target: Gal(b1-4)GlcNAc(b1-3)Gal(b1-4)GlcNAc(b1-3)Gal(b1-4)GlcNAc(b1-3)Gal(b1-4)GlcNAc(b1-2)[Gal(b1-4)GlcNAc(b1-3)Gal(b1-4)GlcNAc(b1-3)Gal(b1-4)GlcNAc(b1-3)Gal(b1-4)GlcNAc(b1-6)]Man(a1-6)[Gal(b1-4)GlcNAc(b1-3)Gal(b1-4)GlcNAc(b1-3)Gal(b1-4)GlcNAc(b1-3)Gal(b1-4)GlcNAc(b1-2)Man(a1-3)]Man(b1-4)GlcNAc(b1-4)[Fuc(a1-6)]GlcNAc
# Outline: as §1
# [20] = molecular target: Gal(b1-4)GlcNAc(b1-3)Gal(b1-4)GlcNAc(b1-3)Gal(b1-4)GlcNAc(b1-3)Gal(b1-4)GlcNAc(b1-3)Gal(b1-4)GlcNAc(b1-3)Gal(b1-4)GlcNAc(b1-2)Man(a1-3)[Gal(b1-4)GlcNAc(b1-3)Gal(b1-4)GlcNAc(b1-3)Gal(b1-4)GlcNAc(b1-3)Gal(b1-4)GlcNAc(b1-3)Gal(b1-4)GlcNAc(b1-3)Gal(b1-4)GlcNAc(b1-2)Man(a1-6)]Man(b1-4)GlcNAc(b1-4)GlcNAc
# Outline: as §1
# [21] = molecular target: Gal(b1-4)GlcNAc(b1-6)[Gal(b1-4)GlcNAc(b1-3)]GalNAc
# Outline: as §1
# Gal3S(b1-3)GalNAc = molecular target: Gal3S(b1-3)GalNAc
# Outline: as §1
# [22] = molecular target: Gal3S(b1-4)[Fuc(a1-3)]GlcNAc6S
# Outline: as §1
# GalNAc(b1-3)Gal = molecular target: GalNAc(b1-3)Gal
# Outline: as §1
binder,measurement,setting,value
B1,glycan array binding signal (z-score),[1],-0.314
same,glycan array binding signal (z-score),[2],0.538
same,glycan array binding signal (z-score),[3],2.67
same,glycan array binding signal (z-score),[4],-0.492
same,glycan array binding signal (z-score),[5],0.54
same,glycan array binding signal (z-score),[6],3.41
same,glycan array binding signal (z-score),[7],3.61
same,glycan array binding signal (z-score),Gal(a1-3)Gal,0.243
same,glycan array binding signal (z-score),[8],3.21
same,glycan array binding signal (z-score),[9],0.091
same,glycan array binding signal (z-score),Gal(a1-3)GalNAc,-0.254
same,glycan array binding signal (z-score),[10],-0.371
same,glycan array binding signal (z-score),Gal(a1-4)Gal(b1-4)Glc,-0.702
same,glycan array binding signal (z-score),[11],-0.527
same,glycan array binding signal (z-score),[12],-0.073
same,glycan array binding signal (z-score),[13],3.3
same,glycan array binding signal (z-score),[14],-0.093
same,glycan array binding signal (z-score),[15],-0.382
same,glycan array binding signal (z-score),[16],-0.406
same,glycan array binding signal (z-score),[17],-0.323
same,glycan array binding signal (z-score),[18],0.024
same,glycan array binding signal (z-score),[19],2.52
same,glycan array binding signal (z-score),[20],0.991
same,glycan array binding signal (z-score),[21],-0.432
same,glycan array binding signal (z-score),Gal3S(b1-3)GalNAc,0.442
same,glycan array binding signal (z-score),[22],0.135
same,glycan array binding signal (z-score),GalNAc(b1-3)Gal,3.04
